One sequence from publication PMC7862700, “An all-to-all approach to the identification of sequence-specific readers for epigenetic DNA modifications on cytosine” can be followed below.

Common to all, as to experiment: DAPPL (digital affinity profiling via proximity ligation, sequencing); 10 mM Tris-HCl pH 7.5, 50 mM NaCl, 1 mM DTT, 4% glycerol, room temperature, 30 min; GST-TFs on glutathione beads, 16-mer random dsDNA library, 0.1% formaldehyde crosslink after washing; high values mean tight binding
One experiment addresses T1, FEV (Homo sapiens, UniProt Q99581 1-238).
T1 sequence: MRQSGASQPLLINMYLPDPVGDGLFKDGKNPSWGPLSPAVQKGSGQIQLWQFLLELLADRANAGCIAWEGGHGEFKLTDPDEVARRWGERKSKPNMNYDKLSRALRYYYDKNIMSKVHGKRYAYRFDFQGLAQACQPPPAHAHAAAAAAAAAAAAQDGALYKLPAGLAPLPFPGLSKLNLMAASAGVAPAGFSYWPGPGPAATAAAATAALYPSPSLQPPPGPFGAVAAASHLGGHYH
The note with it: protein: recombinant; tags: N-terminal GST; dsDNA, one strand shown. The method in brief:
(§1)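 Human transcription factors fused to GST were expressed in yeast, captured on glutathione beads, given DNA barcodes and pooled with a GST-only negative control. Pools were incubated with 200 nmole of a 16-mer random double-stranded DNA library in Tris/NaCl/DTT/glycerol buffer at room temperature for 30 min. They were then washed, crosslinked with 0.1% formaldehyde, proximity-ligated (BsaI/T4 ligase, 1 h, 37 °C), PCR-amplified and sequenced on an Illumina NextSeq500. Binding signal is each 6-mer's read frequency for a factor divided by its frequency for the GST control.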

A further experiment has as its target ETV5 (Homo sapiens, UniProt P41161 1-510). The note with it: protein: recombinant; tags: N-terminal GST; dsDNA, one strand shown. The method in brief:
as §1

A further experiment deals with HSF1 (Homo sapiens, UniProt Q00613 1-529). The following applies: protein: recombinant; tags: N-terminal GST; chain copies: 3; dsDNA, one strand shown. The method in brief:
as §1

The next experiment deals with T2, SPIC (Homo sapiens, UniProt Q8N5J4 1-248).
T2 sequence: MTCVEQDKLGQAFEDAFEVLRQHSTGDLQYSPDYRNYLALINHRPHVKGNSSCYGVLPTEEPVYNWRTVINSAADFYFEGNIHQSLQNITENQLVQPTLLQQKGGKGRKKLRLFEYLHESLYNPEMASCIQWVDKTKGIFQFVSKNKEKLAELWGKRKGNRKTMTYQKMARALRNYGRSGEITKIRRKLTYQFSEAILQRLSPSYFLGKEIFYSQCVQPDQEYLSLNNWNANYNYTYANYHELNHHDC
The following applies: protein: recombinant; tags: N-terminal GST; dsDNA, one strand shown. The method in brief: as §1

A further experiment has as its target ELF4 (Homo sapiens, UniProt Q99607 1-663). The following applies: protein: recombinant; tags: N-terminal GST; dsDNA, one strand shown. The method in brief:
as §1

The next experiment deals with T3, ELK4 (Homo sapiens, UniProt P28324-2 1-405).
T3 sequence: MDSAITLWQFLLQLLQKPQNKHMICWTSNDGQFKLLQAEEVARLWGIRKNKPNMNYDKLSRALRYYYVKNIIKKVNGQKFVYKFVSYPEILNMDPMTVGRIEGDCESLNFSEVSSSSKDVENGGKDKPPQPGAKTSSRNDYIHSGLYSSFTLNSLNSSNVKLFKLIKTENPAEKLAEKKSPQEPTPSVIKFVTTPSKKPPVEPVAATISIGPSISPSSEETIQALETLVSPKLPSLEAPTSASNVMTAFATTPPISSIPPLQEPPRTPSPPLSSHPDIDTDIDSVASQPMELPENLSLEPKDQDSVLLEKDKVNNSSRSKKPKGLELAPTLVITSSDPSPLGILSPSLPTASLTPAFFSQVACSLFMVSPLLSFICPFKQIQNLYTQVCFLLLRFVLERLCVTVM
The following applies: protein: recombinant; tags: N-terminal GST; dsDNA, one strand shown. The method in brief:
as §1

For the next experiment, the target named is T4, ETV2 (Homo sapiens, UniProt O00321 1-342).
T4 sequence: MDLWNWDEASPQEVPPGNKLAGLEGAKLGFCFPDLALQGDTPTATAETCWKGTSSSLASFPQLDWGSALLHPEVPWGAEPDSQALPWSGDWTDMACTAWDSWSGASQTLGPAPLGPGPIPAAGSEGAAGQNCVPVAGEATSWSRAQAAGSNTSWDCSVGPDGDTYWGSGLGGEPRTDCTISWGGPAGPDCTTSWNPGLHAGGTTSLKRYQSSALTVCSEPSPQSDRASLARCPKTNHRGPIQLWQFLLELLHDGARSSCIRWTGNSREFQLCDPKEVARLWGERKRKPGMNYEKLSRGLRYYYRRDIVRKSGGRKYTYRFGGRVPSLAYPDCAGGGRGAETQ
The note with it: protein: recombinant; tags: N-terminal GST; dsDNA, one strand shown. The method in brief: as §1

For a further experiment, the target named is T5, ELF3 (Homo sapiens, UniProt P78545 1-371).
T5 sequence: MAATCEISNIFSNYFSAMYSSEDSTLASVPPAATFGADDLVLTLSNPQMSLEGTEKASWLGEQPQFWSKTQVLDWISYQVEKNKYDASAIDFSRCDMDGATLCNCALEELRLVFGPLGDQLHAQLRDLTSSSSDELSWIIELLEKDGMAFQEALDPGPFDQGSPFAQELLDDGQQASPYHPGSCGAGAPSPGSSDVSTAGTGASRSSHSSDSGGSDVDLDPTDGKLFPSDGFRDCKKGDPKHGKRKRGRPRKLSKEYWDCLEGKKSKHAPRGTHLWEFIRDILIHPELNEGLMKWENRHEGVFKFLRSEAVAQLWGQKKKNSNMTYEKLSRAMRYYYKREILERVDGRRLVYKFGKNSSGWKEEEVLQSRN
The note with it: protein: recombinant; tags: N-terminal GST; dsDNA, one strand shown. The method in brief: as §1

In a further experiment the target is CRX (Homo sapiens, UniProt O43186 1-299). The following applies: protein: recombinant; tags: N-terminal GST; dsDNA, one strand shown. The method in brief: as §1
Chain of CRX (O43186 whole entry): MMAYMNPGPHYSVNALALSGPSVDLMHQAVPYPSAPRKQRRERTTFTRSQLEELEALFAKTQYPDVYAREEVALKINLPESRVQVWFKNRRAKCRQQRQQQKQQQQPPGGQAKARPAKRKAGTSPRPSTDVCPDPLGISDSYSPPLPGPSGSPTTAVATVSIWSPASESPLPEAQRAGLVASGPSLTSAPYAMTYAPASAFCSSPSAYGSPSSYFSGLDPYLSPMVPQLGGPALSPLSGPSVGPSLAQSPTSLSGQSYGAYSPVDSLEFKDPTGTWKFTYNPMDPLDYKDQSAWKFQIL
Another experiment concerns the target ETV1 (Homo sapiens, UniProt P50549 1-477). The note with it: protein: recombinant; tags: N-terminal GST; dsDNA, one strand shown. The method in brief: as §1
Another experiment concerns the target T6, ERF (Homo sapiens, UniProt P50548 1-548).
T6 sequence: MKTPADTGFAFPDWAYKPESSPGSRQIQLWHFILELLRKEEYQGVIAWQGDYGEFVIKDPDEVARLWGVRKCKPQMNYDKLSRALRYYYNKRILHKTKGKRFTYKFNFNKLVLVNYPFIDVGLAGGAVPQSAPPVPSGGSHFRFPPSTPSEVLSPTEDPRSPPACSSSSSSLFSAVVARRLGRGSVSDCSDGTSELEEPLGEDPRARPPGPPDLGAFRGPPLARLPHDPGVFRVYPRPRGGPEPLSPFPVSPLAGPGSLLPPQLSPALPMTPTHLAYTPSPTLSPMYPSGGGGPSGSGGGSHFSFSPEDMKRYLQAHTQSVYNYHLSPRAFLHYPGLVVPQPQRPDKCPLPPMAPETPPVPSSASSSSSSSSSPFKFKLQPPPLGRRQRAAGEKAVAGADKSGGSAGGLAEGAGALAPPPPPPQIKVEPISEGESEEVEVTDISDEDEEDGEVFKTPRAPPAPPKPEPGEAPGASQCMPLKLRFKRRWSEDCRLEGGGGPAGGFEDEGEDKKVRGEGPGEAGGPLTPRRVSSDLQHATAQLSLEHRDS
The following applies: protein: recombinant; tags: N-terminal GST; dsDNA, one strand shown. The method in brief: as §1

For a further experiment, the target named is T7, ETV3L (Homo sapiens, UniProt Q6ZN32 1-361).
T7 sequence: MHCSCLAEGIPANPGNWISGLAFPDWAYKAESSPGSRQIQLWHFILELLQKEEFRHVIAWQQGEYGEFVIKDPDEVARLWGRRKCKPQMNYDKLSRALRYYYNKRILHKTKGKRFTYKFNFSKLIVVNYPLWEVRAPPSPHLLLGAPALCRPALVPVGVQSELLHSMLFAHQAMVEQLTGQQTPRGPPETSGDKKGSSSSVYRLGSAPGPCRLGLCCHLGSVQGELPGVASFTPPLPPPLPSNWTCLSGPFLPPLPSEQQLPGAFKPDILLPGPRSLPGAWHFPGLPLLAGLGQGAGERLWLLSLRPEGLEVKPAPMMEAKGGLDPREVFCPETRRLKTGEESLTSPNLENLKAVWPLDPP
The following applies: protein: recombinant; tags: N-terminal GST; dsDNA, one strand shown. The method in brief:
as §1

For a further experiment, the target named is T8, ETS2 (Homo sapiens, UniProt P15036 1-469).
T8 sequence: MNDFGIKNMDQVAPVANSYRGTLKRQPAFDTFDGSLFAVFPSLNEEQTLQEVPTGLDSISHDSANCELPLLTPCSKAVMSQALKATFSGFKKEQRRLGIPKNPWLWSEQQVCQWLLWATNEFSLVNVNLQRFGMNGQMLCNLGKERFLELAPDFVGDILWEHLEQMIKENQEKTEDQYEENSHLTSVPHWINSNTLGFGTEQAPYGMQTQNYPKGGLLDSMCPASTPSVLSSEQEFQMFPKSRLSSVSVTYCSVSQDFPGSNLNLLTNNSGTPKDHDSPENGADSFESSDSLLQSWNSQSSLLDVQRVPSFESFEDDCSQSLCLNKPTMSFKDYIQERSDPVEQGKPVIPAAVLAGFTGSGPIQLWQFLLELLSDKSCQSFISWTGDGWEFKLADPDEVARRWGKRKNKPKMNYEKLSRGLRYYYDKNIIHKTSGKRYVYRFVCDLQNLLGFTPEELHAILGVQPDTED
The note with it: protein: recombinant; tags: N-terminal GST; dsDNA, one strand shown. The method in brief:
as §1

Another experiment deals with T9, SPDEF (Homo sapiens, UniProt O95238 1-335).
T9 sequence: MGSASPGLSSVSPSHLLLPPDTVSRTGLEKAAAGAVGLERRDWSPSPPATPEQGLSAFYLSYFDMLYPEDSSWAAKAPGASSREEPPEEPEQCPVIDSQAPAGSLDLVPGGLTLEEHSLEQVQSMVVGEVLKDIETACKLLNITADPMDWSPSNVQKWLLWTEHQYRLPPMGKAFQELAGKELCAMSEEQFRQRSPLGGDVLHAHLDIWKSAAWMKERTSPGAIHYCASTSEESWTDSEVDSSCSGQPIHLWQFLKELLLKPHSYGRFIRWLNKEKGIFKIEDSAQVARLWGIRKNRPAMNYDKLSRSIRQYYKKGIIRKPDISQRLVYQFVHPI
The following applies: protein: recombinant; tags: N-terminal GST; dsDNA, one strand shown. The method in brief:
as §1

Another experiment has as its target T10, ETV7 (Homo sapiens, UniProt Q9Y603 1-341).
T10 sequence: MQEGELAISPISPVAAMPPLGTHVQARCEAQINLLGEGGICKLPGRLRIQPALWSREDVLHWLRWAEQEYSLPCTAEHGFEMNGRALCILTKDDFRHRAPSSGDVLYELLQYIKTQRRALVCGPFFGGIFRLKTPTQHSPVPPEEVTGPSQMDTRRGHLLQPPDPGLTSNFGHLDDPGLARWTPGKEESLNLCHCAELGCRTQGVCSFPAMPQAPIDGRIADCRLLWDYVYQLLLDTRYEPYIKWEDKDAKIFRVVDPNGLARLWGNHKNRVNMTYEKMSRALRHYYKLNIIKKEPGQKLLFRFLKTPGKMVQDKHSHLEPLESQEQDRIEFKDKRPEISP
The note with it: protein: recombinant; tags: N-terminal GST; dsDNA, one strand shown. The method in brief: as §1

For a further experiment, the target named is T11, ELF5 (Homo sapiens, UniProt Q9UKW6-2 1-255).
T11 sequence: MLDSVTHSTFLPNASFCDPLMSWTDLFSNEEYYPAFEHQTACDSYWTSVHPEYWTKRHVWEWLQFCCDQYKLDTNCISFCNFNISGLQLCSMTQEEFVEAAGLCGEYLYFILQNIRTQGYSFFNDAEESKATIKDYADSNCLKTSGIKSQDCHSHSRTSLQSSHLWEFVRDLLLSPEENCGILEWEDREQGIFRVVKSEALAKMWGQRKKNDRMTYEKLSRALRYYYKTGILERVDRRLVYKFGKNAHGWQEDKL
The note with it: protein: recombinant; tags: N-terminal GST; dsDNA, one strand shown. The method in brief:
as §1

A further experiment concerns the target T12, ETV3 (Homo sapiens, UniProt P41162-2 1-143).
T12 sequence: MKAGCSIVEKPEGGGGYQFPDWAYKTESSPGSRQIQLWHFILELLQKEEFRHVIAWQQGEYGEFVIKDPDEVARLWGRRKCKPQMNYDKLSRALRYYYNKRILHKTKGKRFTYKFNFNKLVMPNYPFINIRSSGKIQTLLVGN
The note with it: protein: recombinant; tags: N-terminal GST; dsDNA, one strand shown. The method in brief:
as §1

Another experiment has as its target ETV6 (Homo sapiens, UniProt P41212 1-452). The following applies: protein: recombinant; tags: N-terminal GST; dsDNA, one strand shown. The method in brief: as §1

Chain of HSF1 (Q00613 whole entry): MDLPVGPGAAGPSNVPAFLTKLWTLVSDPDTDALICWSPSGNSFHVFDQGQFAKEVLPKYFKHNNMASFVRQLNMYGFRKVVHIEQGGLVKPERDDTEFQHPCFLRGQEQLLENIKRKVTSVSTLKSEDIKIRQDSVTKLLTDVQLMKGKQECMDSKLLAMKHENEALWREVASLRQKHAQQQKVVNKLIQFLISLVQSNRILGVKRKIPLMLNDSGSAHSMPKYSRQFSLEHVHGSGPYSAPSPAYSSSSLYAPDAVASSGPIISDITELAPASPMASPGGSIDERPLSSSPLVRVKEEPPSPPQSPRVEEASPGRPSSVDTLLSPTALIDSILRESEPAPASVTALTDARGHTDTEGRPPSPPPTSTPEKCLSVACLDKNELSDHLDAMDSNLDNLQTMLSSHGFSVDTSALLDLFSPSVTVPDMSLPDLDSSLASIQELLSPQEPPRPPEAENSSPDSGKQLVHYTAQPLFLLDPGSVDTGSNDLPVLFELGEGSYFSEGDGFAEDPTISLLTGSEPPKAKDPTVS
Chain of ETV1 (P50549 whole entry): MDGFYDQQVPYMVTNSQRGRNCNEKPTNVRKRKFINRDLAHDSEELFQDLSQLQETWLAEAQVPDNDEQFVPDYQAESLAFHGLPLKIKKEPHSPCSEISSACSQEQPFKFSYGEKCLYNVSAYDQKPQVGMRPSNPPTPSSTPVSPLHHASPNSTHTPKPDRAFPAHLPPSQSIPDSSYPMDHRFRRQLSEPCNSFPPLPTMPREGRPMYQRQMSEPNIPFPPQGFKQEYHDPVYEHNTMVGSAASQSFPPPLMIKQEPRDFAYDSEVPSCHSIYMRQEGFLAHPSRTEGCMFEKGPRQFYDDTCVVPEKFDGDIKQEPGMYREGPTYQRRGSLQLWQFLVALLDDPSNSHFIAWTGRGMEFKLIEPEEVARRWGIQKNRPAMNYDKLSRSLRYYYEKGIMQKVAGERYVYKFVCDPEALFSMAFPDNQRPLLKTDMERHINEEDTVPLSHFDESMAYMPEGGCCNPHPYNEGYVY
Chain of ELF4 (Q99607 whole entry): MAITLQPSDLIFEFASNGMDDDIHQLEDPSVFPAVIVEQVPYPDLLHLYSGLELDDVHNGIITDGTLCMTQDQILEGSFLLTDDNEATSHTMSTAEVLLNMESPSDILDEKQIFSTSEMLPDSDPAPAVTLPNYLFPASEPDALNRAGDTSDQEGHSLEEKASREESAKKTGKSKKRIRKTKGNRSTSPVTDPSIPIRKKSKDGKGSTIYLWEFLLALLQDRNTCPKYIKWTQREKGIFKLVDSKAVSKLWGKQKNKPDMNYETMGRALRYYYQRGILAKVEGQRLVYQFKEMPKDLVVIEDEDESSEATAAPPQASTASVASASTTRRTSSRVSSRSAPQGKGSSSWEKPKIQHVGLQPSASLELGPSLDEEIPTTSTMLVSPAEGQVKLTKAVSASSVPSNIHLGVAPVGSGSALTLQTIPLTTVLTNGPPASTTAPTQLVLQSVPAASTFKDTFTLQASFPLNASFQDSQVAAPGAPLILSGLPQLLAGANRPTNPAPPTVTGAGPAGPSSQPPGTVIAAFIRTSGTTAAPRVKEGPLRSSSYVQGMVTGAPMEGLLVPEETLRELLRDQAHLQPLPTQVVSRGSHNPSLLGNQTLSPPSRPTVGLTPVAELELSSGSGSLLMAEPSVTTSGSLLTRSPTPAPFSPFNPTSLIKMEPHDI
Chain of ETV5 (P41161 whole entry): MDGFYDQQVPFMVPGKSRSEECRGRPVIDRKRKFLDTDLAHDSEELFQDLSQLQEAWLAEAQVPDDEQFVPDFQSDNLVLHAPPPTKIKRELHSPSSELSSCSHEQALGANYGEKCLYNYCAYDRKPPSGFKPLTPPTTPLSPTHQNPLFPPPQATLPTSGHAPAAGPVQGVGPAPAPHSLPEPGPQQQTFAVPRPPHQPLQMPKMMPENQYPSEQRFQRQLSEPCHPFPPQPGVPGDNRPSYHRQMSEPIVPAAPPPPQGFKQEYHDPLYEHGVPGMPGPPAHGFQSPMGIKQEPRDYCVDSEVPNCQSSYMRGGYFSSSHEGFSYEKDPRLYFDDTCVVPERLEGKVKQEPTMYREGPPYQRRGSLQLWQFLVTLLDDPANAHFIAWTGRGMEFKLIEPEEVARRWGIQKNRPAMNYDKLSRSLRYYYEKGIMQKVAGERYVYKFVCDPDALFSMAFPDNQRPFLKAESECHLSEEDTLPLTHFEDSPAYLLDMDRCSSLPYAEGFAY
Chain of ETV6 (P41212 whole entry): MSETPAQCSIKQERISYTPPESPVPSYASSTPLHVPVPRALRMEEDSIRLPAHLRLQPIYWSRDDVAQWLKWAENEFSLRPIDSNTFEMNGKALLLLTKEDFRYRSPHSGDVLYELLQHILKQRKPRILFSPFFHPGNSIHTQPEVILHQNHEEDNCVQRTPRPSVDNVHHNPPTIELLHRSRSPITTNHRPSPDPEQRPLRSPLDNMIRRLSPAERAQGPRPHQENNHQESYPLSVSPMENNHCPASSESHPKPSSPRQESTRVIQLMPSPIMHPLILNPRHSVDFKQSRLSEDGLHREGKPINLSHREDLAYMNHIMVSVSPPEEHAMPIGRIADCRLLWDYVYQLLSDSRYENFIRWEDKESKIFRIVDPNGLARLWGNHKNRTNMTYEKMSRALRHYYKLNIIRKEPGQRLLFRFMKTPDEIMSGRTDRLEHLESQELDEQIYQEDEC

In the case of CTAATC, the binding signal with FEV was 1.33 fold enrichment (6-mer frequency, TF over GST control); with ETV5, 1.32 fold enrichment (6-mer frequency, TF over GST control); with HSF1 it was 3.22 fold enrichment (6-mer frequency, TF over GST control); in the experiment with SPIC, 1.41 fold enrichment (6-mer frequency, TF over GST control); with ELF4, 1.42 fold enrichment (6-mer frequency, TF over GST control); with ELK4 it was 1.35 fold enrichment (6-mer frequency, TF over GST control). Also, the binding signal with ETV2 is 1.41 fold enrichment (6-mer frequency, TF over GST control); in the experiment with ELF3, 1.56 fold enrichment (6-mer frequency, TF over GST control); in the experiment with CRX, 5.33 fold enrichment (6-mer frequency, TF over GST control); with ETV1, 1.49 fold enrichment (6-mer frequency, TF over GST control); with ERF it was 1.31 fold enrichment (6-mer frequency, TF over GST control); in the experiment with ETV3L, 1.34 fold enrichment (6-mer frequency, TF over GST control). The binding signal in the experiment with ETS2 is 1.32 fold enrichment (6-mer frequency, TF over GST control); with SPDEF, 1.34 fold enrichment (6-mer frequency, TF over GST control); in the experiment with ETV7, 1.41 fold enrichment (6-mer frequency, TF over GST control); with ELF5, 1.33 fold enrichment (6-mer frequency, TF over GST control); with ETV3, 1.32 fold enrichment (6-mer frequency, TF over GST control); with ETV6, 1.35 fold enrichment (6-mer frequency, TF over GST control).
